# In PubChem BioAssay AID540308 (The Scripps Research Institute Molecular Screening Center, 2011):
# About 3,500 (0.97%) of roughly 360,000 compounds were called active. The sample as a whole holds a higher share of actives than the screen did. A number with no mark means an inactive call.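 The calls were made as follows: active = activation above a per-plate cutoff, the mean activation of sample wells on that plate plus 3 SD (cut at about 8% in these data); inactive = the rest.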
# Target: Melanocortin receptor 4 (Homo sapiens) (UniProt P32245)
# Test: MC4R agonists recruiting beta-arrestin, primary screen, cell-based, luminescence, agonist arm of biased-ligand search (AID 540308)
# Conditions: U2OS MC4R beta-arrestin complementation, at 8.9 µM, hits give high values, percent of melanotan II response, DMSO zero
# Sequence of Melanocortin receptor 4 (Homo sapiens) (P32245 whole entry, looked up): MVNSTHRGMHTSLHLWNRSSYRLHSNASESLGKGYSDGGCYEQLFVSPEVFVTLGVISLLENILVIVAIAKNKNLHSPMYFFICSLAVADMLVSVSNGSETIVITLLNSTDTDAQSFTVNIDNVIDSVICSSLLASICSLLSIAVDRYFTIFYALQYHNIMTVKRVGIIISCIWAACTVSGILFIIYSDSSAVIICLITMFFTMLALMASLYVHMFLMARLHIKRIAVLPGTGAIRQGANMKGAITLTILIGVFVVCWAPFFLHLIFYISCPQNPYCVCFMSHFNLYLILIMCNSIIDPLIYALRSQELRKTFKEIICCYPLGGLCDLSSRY
row,Compound,activation
1,COc1cc(C2C(C(=O)Nc3ccc(F)cc3)=C(C)Nc3nc(CCCO)nn32)cc(OC)c1OC (configuration not stated),-1.43%
2,Cc1ccc(-n2c(SCC(=O)Nc3ccc4c(c3)OCO4)nnc2-c2ccccn2)cc1,1.14%
3,CC1(C(=O)NS(=O)(=O)c2cccc(OC(F)F)c2)CCN1C(=O)C1CC1 (configuration not stated),-1.02%
4,Cc1ccc(C(=O)Cn2cc([N+](=O)[O-])nc2C)cc1,-1.74%
5,N#C/C(=C\c1cccnc1)C(=O)Nc1ccc(SC(F)F)cc1,-1.77%
6,Cc1cc(C)cc(C(=O)OCC(=O)NCCNC(=O)COC(=O)c2cc(C)cc(C)c2)c1,12% (active)
7,O=c1c2c(-c3ccccc3)ccnc2[nH]n1-c1ccccc1,-0.95%
8,CC1=C(C/C=C(\C)CCCC(C)CCCC(C)CCCC(C)C)C(=O)c2ccccc2C1=O (configuration not stated),-1.56%
9,COc1ccc(/C=C/C(=O)c2c(O)cc(OC)cc2OC)cc1,-0.69%
10,COc1ccc(OC)c(NC(=O)c2cc(-c3cc(F)ccc3OCC3CCCO3)n[nH]2)c1 (configuration not stated),2.25%
11,O=C(COC(=O)c1ccccc1Cl)NC1CCCCCCC1,-2.78%
12,CCc1nc2c(OCC(N)=O)cccn2c1N(C)C(=O)c1ccc(OC)cc1,-1.44%
13,COc1ccc(C(C)(O)c2nc(-c3cc(F)cc(F)c3)cs2)cc1 (configuration not stated),3.01%
14,CC1(C(=O)NCc2ccco2)Cc2c(-c3ccc4c(c3)OCO4)ccnc2O1 (configuration not stated),0.01%
15,COc1ccc(CC(=O)Nc2sc(Cc3ccccc3)c(C)c2C(N)=O)cc1,9.06% (active)
16,COc1cccc(-c2cnc(C(O)c3ccccc3OC)[nH]2)c1 (configuration not stated),-2.21%
17,COc1ccc(-c2cc3nc(NCCOc4ccccc4)ccn3n2)cc1,4.13%
18,CSc1ccc(/C=N/NC(=O)c2cccc(Cl)c2)cc1,1.13%
19,COc1ccc(S(=O)(=O)Nc2ccc3cn[nH]c3c2)cc1[N+](=O)[O-],-0.37%
20,COc1ccc(C(C)(O)c2nc(-c3ccc(C)c(C)c3)cs2)cc1 (configuration not stated),0.79%
21,O=C(CCN1CCCCC1)N=Nc1c(O)[nH]c2ccccc12,-1.11%
22,CCCNC(=O)C1(C)CCCN(Cc2c(C)nn(-c3ccccc3)c2C)C1 (configuration not stated),0.24%
23,O=C(NCCCN1CCOCC1)c1cc(-c2cccc(O)c2)on1,-2.51%

row,Compound,activation
1,C#Cc1ccc(NC(=O)C2(C)CCN2C(=O)Cc2ccc(-c3ccccc3)cc2)cc1 (configuration not stated),0.34%
2,CCC(=O)N1CCC(C)(C(=O)Nc2cc(OC)c(OC)c(OC)c2)C1 (configuration not stated),-0.53%
3,COc1cccc(NC(=O)Nc2ccc(F)cc2)c1,1.45%
4,Cc1ccc(NC(=O)Nc2ccccc2)c(Br)c1,21.9% (active)
5,CS(=O)(=O)Nc1cccc(-c2cn3ccccc3n2)c1,-3.26%
6,Cc1ccc(Sc2ccc(NC(=O)c3ccc(F)cc3)cc2C#N)cc1,17% (active)
7,CC(=O)NC(c1ccccc1)c1nc(-c2ccccc2C)cs1 (configuration not stated),0.3%
8,COc1ccc(Cn2c(C)c(C)c(C#N)c2NC(=O)Nc2ccc(F)cc2)cc1,9.65% (active)
9,CC(C)Cn1cc(-c2cncc3nccn23)cn1,-1.32%
10,CC1(C(=O)Nc2cccc3cccnc23)CCN1C(=O)CCC1CCCC1 (configuration not stated),0.32%
11,COc1ccc(C(C)=O)cc1COc1ccc(Cl)c(C)c1,-1.85%
12,CCc1nc2c(OCc3ccc(Cl)cc3Cl)cccn2c1N(C)C(=O)C(C)C,-0.09%
13,CCSc1nc2sc3c(c2c(=O)[nH]1)CC(C)(C)OC3,-0.6%
14,Cc1ccccc1OCC(=O)Nc1nc(C)c(C(=O)N(C)C)s1,-2.42%
15,O=C(CN1CCCC1)Nc1sc2c(c1C(=O)Nc1ccccc1)CCCC2,-3.19%
16,CCOC(=O)N(C)c1c(CC)nc2c(OCc3ccccc3C(=O)OC)cccn12,-1.73%
17,O=C(COC(=O)c1ccccc1NC(=O)c1ccco1)Nc1ccc2c(c1)OC(F)(F)O2,10.1% (active)
18,c1ccc(Cn2nnc3c(NCC4CC4)ncnc32)cc1,2.35%
19,Cc1ccccc1CN1CCC(C(=O)Nc2ccc(Oc3cccnc3)cc2)CC1,-3.23%
20,O=C(Nc1nc(-c2ccc(-c3ccccc3)cc2)cs1)c1cnccn1,25.9% (active)
21,COc1ccc2nc(NC(=O)c3ccc(Br)s3)sc2c1,16.2% (active)
22,COc1ccc(Sc2ccc(NC(=O)c3cccc(Cl)c3)cc2C#N)cc1,-0.48%
23,COc1ccc(S(=O)(=O)N/N=C\c2ccc(OC)c(COc3ccc(C)cc3[N+](=O)[O-])c2)cc1,12.8% (active)

row,Compound,activation
1,COc1ccc(NC(=O)C2Cc3c(-c4ccc(Cl)cc4)ccnc3O2)cc1 (configuration not stated),2.27%
2,CC=CCn1c(SCCCc2ccccc2)nc2c1c(=O)[nH]c(=O)n2C,1.64%
3,CCN(c1ccccc1)S(=O)(=O)c1ccc(C(=O)Nc2ccccc2OC)cc1,0.77%
4,CCCCN1CC(C)(C)[C@H](CC(=O)Nc2ccc(Br)cc2)C1=O,14.2% (active)
5,N#C/C(=C(/O)COC(=O)COc1ccc(Cl)cc1)c1nc2ccccc2[nH]1,14.5% (active)
6,Cc1ccc(S(=O)(=O)N(C)CC(=O)OCC(=O)Nc2ccccc2)cc1,-2.23%
7,Cc1ccc(NC(=O)c2ccco2)cc1,-2.18%
8,CCOC(=O)C1CCCN(C(=O)c2cccc3ccccc23)CC1 (configuration not stated),-0.59%
9,N#Cc1ccccc1CN1C(=O)S/C(=C/c2cccn2-c2cccc(C(=O)O)c2)C1=O,1.23%
10,COc1cc(OC)c(C(=O)OCC(=O)N2CC(=O)Nc3ccccc32)cc1OC,-2.02%
11,COc1ccc(CNC(=O)c2nnn(CC(=O)Nc3cc(C)cc(C)c3)c2N)cc1,0.3%
12,Nc1nc(CSc2nnnn2-c2ccccc2)nc(Nc2ccccc2)n1,3.67%
13,CCOc1ccc(CNC(=O)C2CCCN(c3nnc(C)c4c(C)n(-c5ccccc5)nc34)C2)cc1 (configuration not stated),5.34%
14,CC1(C(=O)Nc2cccc3c2CCCC3)CCN1C(=O)C1(c2ccccc2)CC1 (configuration not stated),1.08%
15,O=C(NCc1cccnc1)c1cc(C2CCCCN2C(=O)CCc2ccccc2)on1 (configuration not stated),-1.7%
16,Cc1ccc(S(=O)(=O)NCCC(=O)NCc2ccc(Cl)cc2)cc1C,-1.43%
17,CC(=O)N1CCN(C(=O)c2cc(-c3ccc(C)o3)nc3ccccc23)CC1,-2.54%
18,C=CCC(NC(=O)Cc1ccccc1)C(=O)NCCC (configuration not stated),-0.94%
19,CC(=O)Nc1ccc(-c2ccnc3c2CC(C(=O)NC(C)C)O3)cc1 (configuration not stated),-1.59%
20,Cc1ccc(C)c(N2CCN(S(=O)(=O)c3ccc4c(c3)oc(=O)n4C)CC2)c1,-1.63%
21,Cc1ccc(C)c(N2CCN(C(=O)CCCCCn3c(=S)[nH]c4ccc(N5CCOCC5)cc4c3=O)CC2)c1,-2.66%
22,NC(=O)C1CCN(C(=O)c2cn(-c3ccccc3)nc2-c2cccnc2)CC1,8.8% (active)
23,CC1CCCC(NC(=O)c2cc(-c3ccncc3)nc3ccccc23)C1C (configuration not stated),8.93% (active)

row,Compound,activation
1,Cc1coc2c(O)cc3c(c12)OC1(N2CCCCC2)C(=O)NCCCC31 (configuration not stated),8.45% (active)
2,OC[C@@H]1CN(Cc2ccc3c(c2)OCO3)C[C@H](n2cnc3c(NCc4ccco4)ncnc32)O1,0.72%
3,Cc1ccc(O)c(NC(=S)NC(=O)COc2ccc(Br)cc2)c1,19.5% (active)
4,Brc1ccc(-c2csc(N/N=C/c3cccnc3)n2)cc1,11.6% (active)
5,COc1ccc2ccccc2c1CNc1nnnn1C,-2.85%
6,Cc1ccccc1C(=O)N1CCN(c2ccc(NC(=O)c3cccs3)cc2)CC1,-4.77%
7,Cc1cc(-c2nc(C)c(-c3nnc(SCC(=O)Nc4ccccc4)n3C)s2)no1,-2.39%
8,CCCc1c(C)nc2c(Br)cccc2c1Cl,0.46%
9,CCCCNc1c(-c2cccc(Sc3ccc(OC)cc3)c2)nc2ccccn12,13.9% (active)
10,COc1ccc(C(=O)n2nc(-c3ccc(C)cc3)nc2N)cc1OC,15.4% (active)
11,COc1ccc(Cc2nnc(NC(=O)c3cc(OC)c(OC)c(OC)c3)s2)cc1OC,0.62%
12,CNc1cc(-c2c(OC)cccc2OC)ncn1,0.41%
13,Cc1ccccc1-c1nc(NC(C)C)nc2cc(-c3ccccc3)sc12,-0.61%
14,O=C(Nc1nnc(COc2ccccc2)s1)Nc1ccccc1F,-0.21%
15,COc1ccc(S(=O)(=O)NC(=O)C2(C)CCN2C(=O)COc2ccc(Cl)cc2)cc1 (configuration not stated),-1.47%
16,COc1ccc(CC(N)c2csc(NC(=O)Nc3ccc(C(C)C)cc3)n2)cc1 (configuration not stated),4.05%
17,CCOC(=O)C1(C)CCCN(C(=O)c2ccc(N(C)C)cc2)C1 (configuration not stated),-1.51%
18,O=C(c1ccccc1Oc1ccccc1)N1CCN(c2ccc(F)cc2)CC1,-0.88%
19,COC(=O)c1cc(S(=O)(=O)N2CCN(c3cc(C)ccc3C)CC2)c[nH]1,9.07% (active)
20,CC(C)NC(=O)CCCn1c(=S)[nH]c2cc3c(cc2c1=O)OCO3,-1.77%
21,Cc1ccc(NC(=O)Nc2cc(-c3ccccc3)nn2C)cc1Cl,-0.42%
22,COc1ccc(Nc2oc(-c3ccccc3Cl)nc2C#N)cc1,13.3% (active)
23,OC[C@@H]1CN(Cc2cccs2)C[C@H](n2cnc3c(Nc4ccccc4)ncnc32)O1,0.44%
